Bioassay records (PubChem)
HPGD block: qHTS Assay for Inhibitors of HPGD (15-Hydroxyprostaglandin Dehydrogenase); Potency, µM, for inactives: top-dose activity change, negative = inhibition, hits mostly inhibitors; purified HPGD, NADH fluorescence kinetic, PGE2 substrate; AID 894, 2007; 150,000 tested, 4.3% active; 15-hydroxyprostaglandin dehydrogenase [NAD(+)] (Homo sapiens), P15428; further: potency means the concentration at half of the fitted maximal effect
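20 nM HPGD preincubated 15 min at room temperature with compound in 50 mM Tris-HCl pH 8, 0.01% Tween 20. Started with 1 mM NAD+ and 30 uM prostaglandin E2; NADH fluorescence (360/450 nm) read 5 times over 30-s intervals, last minus first.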
PNC inhibitor: High Content Assay for Compounds that inhibit the Assembly of the Perinucleolar Compartment | 140,000 tested, 3.1% active | activity change (PNC), negative = inhibition, % at 10 µM | PC3M PTB-GFP, PNC prevalence imaging, 16 h; stronger effect = lower value;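 active means readout at or below -70, meaning at least 70% loss of cells showing the perinucleolar compartment, a nuclear body marking cancer cells; inconclusive means readout between -30 and a set limit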;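 further: plate controls were DMSO wells for no effect and camptothecin positive control wells for full effect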
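Read-out is percentage of cells bearing a perinucleolar compartment, from automated 20x imaging of fixed, Hoechst-stained PC3M PTB-GFP cells. Cells were seeded 4 h, then exposed 16 h to compound (23 nl of library stock) in duplicate plates.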
ALDH1A1 block: qHTS Assay for Inhibitors of Aldehyde Dehydrogenase 1 (ALDH1A1) | Purified ALDH1A1, NADH fluorescence, propionaldehyde substrate | 220,000 tested, 7.3% active | AID 1030, 2008 | Potency, µM (highest dose often 75.3 µM), without a hit: at the highest dose activity, negative = inhibition, hits mostly inhibitors;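 further: potency means the concentration at half of the fitted maximal effect; plate controls were no enzyme wells and a reference inhibitor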
Target sequence (P00352 whole entry, looked up): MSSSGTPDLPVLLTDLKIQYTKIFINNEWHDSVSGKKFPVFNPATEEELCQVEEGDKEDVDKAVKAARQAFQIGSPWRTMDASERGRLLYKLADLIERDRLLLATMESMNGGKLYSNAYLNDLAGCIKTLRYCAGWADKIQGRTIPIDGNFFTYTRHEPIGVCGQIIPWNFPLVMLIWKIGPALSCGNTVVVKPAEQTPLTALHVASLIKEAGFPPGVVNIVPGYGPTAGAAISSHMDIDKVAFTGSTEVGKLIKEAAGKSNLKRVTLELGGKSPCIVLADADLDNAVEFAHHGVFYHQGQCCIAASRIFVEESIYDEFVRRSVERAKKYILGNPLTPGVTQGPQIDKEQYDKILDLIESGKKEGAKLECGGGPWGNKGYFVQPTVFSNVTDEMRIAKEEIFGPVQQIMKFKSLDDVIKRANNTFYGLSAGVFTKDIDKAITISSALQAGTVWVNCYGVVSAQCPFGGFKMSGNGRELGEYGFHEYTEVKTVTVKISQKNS
An asterisk follows results filed as active; ? = inconclusive; · = no result given; [ ] = dose if it differs, or a comment. Shown are actives, neighbours in structure and some others; about 11% of the full set was active somewhere. Unless noted, the call rests on the fitted dose curve; in most records, active means well fitted inhibition curve with a large enough effect (not every such curve was filed as active); inconclusive means small, poorly fitted or top-dose-only effect, or another doubt; inactive means no such curve, though single readings can be large or run the other way. Unless noted, on the % scale 0 is the no-effect control and ±100 the full control effect.

SMILES	HPGD block	PNC inhibitor	ALDH1A1 block
Cc1ccc(OCCNC(=O)/C=C/c2ccc([N+](=O)[O-])cc2)cc1C	-17.3%	62.7	-6.3%
Cc1ccc(O)c(N)c1	-9.3%	·	?
COc1ccc(-c2nnc(SCC(=O)N3c4ccccc4Sc4ccccc43)o2)cc1	-13.3%	-100.0*	8.5%
Nc1nnc(SCC(=O)OCC(=O)c2ccccc2Br)s1	·	·	-3.0%
Cn1c(C(=O)N2CCCc3ccccc32)cc2sccc21	15.8µM*	-7.5	7.94µM*
COc1cccc(/C=N/NC(=O)C(=O)Nc2ccccc2OC(F)(F)C(F)F)c1O	-5.6%	-11.6	1.4%
COc1ccccc1CNC(=O)CN1C(=O)CSc2ccc(S(=O)(=O)N3CCCC3)cc21	·	·	-8.0%
O=C(O)[C@@H]1CS[C@@]2(CCCN(Cc3ccccc3)C2)N1	0.9%	·	-9.3%[13.5 µM]
Cn1nnnc1SCCNCc1ccccc1OCc1ccc(Cl)cc1	-19.6%	-16.0	2.0%
CN=c1nc(-c2ccccc2)n(-c2ccccc2)s1	-26.1%	·	1.41µM*
Cc1ccc(NCC(=O)c2ccc([N+](=O)[O-])cc2)cc1	·	·	7.94µM*
COc1ccc(C2CC(C(F)(F)F)n3ncc(C(=O)NCc4cccnc4)c3N2)cc1OC (configuration not stated)	0.1%	-82.3*	-0.5%
COc1ccc(NC(=O)CCCn2c(=O)c3sccc3n(Cc3cccc(C)c3)c2=O)cc1	-3.9%	-16.3	2µM*
O=C(C1CCN(C2CC(=O)N(Cc3ccccc3)C2=O)CC1)N1CCCCCC1 (configuration not stated)	?	-1.2	11.2µM*
Cc1ccc2cc(C(c3nnnn3C3CCCC3)N3CCN(c4ccccc4)CC3)c(=O)[nH]c2c1 (configuration not stated)	-9.0%	-25.7	8.91µM*
Cn1c(SCC(=O)Nc2cccc(S(=O)(=O)NC3=NCCCCC3)c2)nnc1-c1ccccc1	·	·	0.4%
COc1ccc(S(=O)(=O)N2CCC(C(=O)N3CCCC3)CC2)cc1	-10.5%	-6.1	-12.6%
CCn1nnc(-c2ccc(N)cc2)n1	·	·	11.8%
CCCc1cc(=O)oc2cc(C)cc(OC(=O)c3ccco3)c12	2.7%	?	2.24µM*
Cc1c(NC(=O)CSc2nnc3c4ccccc4n(CCc4ccccc4)c3n2)c(=O)n(-c2ccccc2)n1C	-3.7%	-89.7*	?
COc1cc(C(=O)N/N=C2\CCS(=O)(=O)c3ccc(F)cc32)cc(OC)c1OC	-9.8%	8.2	0.9%
NS(=O)(=O)c1ccc(NC(=O)COC(=O)/C(=C/c2cccs2)c2cccs2)cc1	·	·	-8.1%
Cc1cc2cc(CN(Cc3ccc4c(c3)OCO4)C(=O)c3cnccn3)c3nnnn3c2cc1C	-18.4%	0.0	14.1µM*
CCc1cc(C(=O)Cc2cnn(-c3ccccc3)c2)c(O)cc1O	?	13.8	?
O=C(O)c1c[nH]c2c(ccc3[nH]cc(C(=O)O)c(=O)c32)c1=O	-13.0%	·	-9.9%[13.5 µM]
SMILES	HPGD block	PNC inhibitor	ALDH1A1 block
COC(=O)c1ccccc1OCC(=O)N1CCN(c2ccc(F)cc2)CC1	3.2%	?	14.1%
COC(=O)c1ccsc1NC(=O)CSc1nnnn1Cc1ccccc1	-7.5%	23.4	-12.2%
Cc1nn(C)c(C)c1/C=N/NC(=O)CCn1nc(C)c([N+](=O)[O-])c1C	-5.3%	?	-3.3%
O=C(COc1ccccc1[N+](=O)[O-])c1ccccc1	·	·	2µM*
Cc1[nH]c2ccccc2c1C1(O)C(=O)N(Cc2ccc3c(c2)OCO3)c2ccccc21 (configuration not stated)	-18.7%	?	0.708µM*
CCOC(=O)N1CCN(C(=O)C(C)(C)Oc2ccc(Cl)cc2)CC1	-5.6%	25.7	?
CN(Cc1ccccc1)CC(O)COc1ccc(CNCCOc2cccnc2)cc1 (configuration not stated)	·	·	7.2%
COCCn1c(SCC(=O)c2ccc(Cl)cc2)nnc1C(C)C	?	19.3	9.46µM*
COc1ccc(S(=O)(=O)NC(C)C(=O)Nc2ccccc2F)cc1 (configuration not stated)	-7.1%	?	0.7%
CC(C)c1ccc(NC(=O)C(c2ccc3c(c2)OCO3)N2CCN(C(=O)c3ccco3)CC2)cc1 (configuration not stated)	-23.6%	16.5	?
CCC(=O)N1CCN(c2c(Cl)cccc2[N+](=O)[O-])CC1	-10.3%	1.3	?
C[C@H](NC(=O)Cn1cncn1)c1ccccc1	-17.6%	-100.0*	-49.2%
CC1(CCc2ccccc2)NC(=S)N(c2ccccc2)N1 (configuration not stated)	39.8µM*	-123.8*	13.9%
N#C/C(=C\c1ccc(O)c(O)c1)C(=O)NCCCCc1ccccc1	8.91µM*	·	?
COC(=O)c1ccc(NC(=S)N2CCN(Cc3ccccc3OC)CC2)cc1	·	·	5.2%
CSc1ccc([C@H]2CN3CCC[C@H]3c3ccccc32)cc1	-7.3%	·	-9.3%
Cc1cccc(NC(=O)C2C(c3ccccc3)C2(Cl)Cl)c1 (configuration not stated)	·	·	25.1µM*
Cc1ccccc1C(N)=O	-8.6%	·	-3.7%
O=C(Nc1ccncc1)c1ccc(-c2ccccc2)cc1	·	·	3.5%
C[C@H](O/N=C1/[C@H]2O[C@@H]2[C@@H](O)[C@H]2[C@H]1CCn1c(=O)n(-c3ccccc3)c(=O)n12)c1cn([C@H](CO)Cc2ccccc2)nn1	·	·	-1.2%[13.5 µM]
CSc1ccc(S(=O)(=O)NCCSC(C)(C)C)cc1	-11.9%	-13.9	7.94µM*
CC1(OC(=O)CCc2ccccc2)C(=O)C=C2C=C(c3ccc(C#N)cc3)OC=C2C1=O (configuration not stated)	-3.7%	·	?
CCn1c(SCc2nc3scc(-c4ccccc4)c3c(=O)[nH]2)nnc1-c1ccc(Cl)cc1	-6.9%	?	9.2%
C=CCn1c(O)c(N=NC(=S)Nc2ccccc2F)c2ccccc21	·	·	28.2µM*
COC(=O)CSC1=C(C#N)C(c2ccc(C(C)C)cc2)CC(=O)N1 (configuration not stated)	-5.3%	-15.1	?
CCOC(=O)c1c(NC(N)=O)sc(C)c1C	-5.5%	23.1	-11.6%
CCOC(=O)C(=CNc1ccc2c(c1)CCN2C(C)=O)C(=O)OCC	·	·	2.8%
COC(=O)c1ccc(Oc2ccc(C(F)(F)F)cn2)cc1	·	·	13.3%
Cc1[nH]nc(SCC(=O)N2CCCC2)c1[N+](=O)[O-]	·	·	-13.9%
COc1cccc(-c2ccc(SCc3ccccn3)nn2)c1	·	·	4.6%
